# Assay results published in PubChem BioAssay (NCATS).
# Several values for one entry are separate records, joined by “and”; a condition that tells them apart may be missing. Equal entries are not always repeated. Inconclusive results are not listed. Where a call stands in place of a potency, no number is given. For some of these results: Results with a measured potency or affinity are listed apart. Activity calls are given as the source filed them.
# Tests used:
# [1] = Ebola virus entry assay, green fluorescence channel
# [2] = Ebola virus entry assay, blue channel fluorescence
# [3] = Ebola virus entry assay, green fluorescence channel; remark: listed apart in the source
# [4] = Ebola virus entry assay, ratio channel readout
# [5] = Ebola virus entry assay, blue channel fluorescence; remark: listed apart in the source
# [6] = Ebola virus entry assay, green channel fluorescence
# [7] = Ebola virus entry assay, blue channel fluorescence; remark: listed apart in the source
# [8] = Ebola virus entry assay, reporter ratio channel; AC50: Channel type: primary unless noted; outcome: Channel type: primary unless noted
# [9] = Ebola virus entry assay, blue channel (ratio component)
# [10] = qHTS Assay for Identifying Gametocytocidal Compounds (AID 743244; active = well fitted curve in the direction sought with a large enough effect; an effect the other way counts as inactive or inconclusive; note: potency is the fitted concentration of half-maximal effect;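 for max response: actives lower the fluorescent signal which means gametocytes are killed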); conditions: P. falciparum 3D7 stage III-V gametocytes, alamarBlue, 72 h; max response: stronger effect = lower value
# Outline: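 In this qHTS viability screen, late-stage 3D7 gametocytes are incubated with compound for 72 h, then with alamarBlue for 24 h; reduced resorufin fluorescence marks killing.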
# [11] = qHTS assay for cell viability of HEK293 cells (AID 743288; active = well fitted curve in the direction sought with a large enough effect; an effect the other way counts as inactive or inconclusive; note: potency is the fitted concentration of half-maximal effect; nearly all actives have a fitted effect of over 50% in size); conditions: ATP luminescence (CellTiter-Glo), 18 h; max response: stronger effect = lower value
# Outline: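 Readout is luciferase-coupled ATP content (CellTiter-Glo luminescence, 30 min room temperature) as a measure of metabolically competent cells. Parental HEK293 cells were plated 5 h or more before compound addition, then treated 18 h at 37 C.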
# [12] = qHTS assay for cell viability of the p53RE-bla HCT-116 cell line (AID 743292; active = well fitted curve in the direction sought with a large enough effect; an effect the other way counts as inactive or inconclusive; note: nearly all actives have a fitted effect of over 55% in size); conditions: p53RE-bla HCT-116 viability, ATP luminescence, 16 h; series mostly up to 95 µM
# Outline: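 Intracellular ATP of p53RE-bla HCT-116 cells measured by luciferase luminescence following 16 h compound incubation at 37 C; DMSO-only wells served as vehicle controls.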
# [13] = qHTS profiling of the MIPE4 collection as inhibitors of Plasmodium falciparum (3D7) proliferation (AID 743344); conditions: P. falciparum 3D7 in erythrocytes, SYBR Green DNA fluorescence, 72 h; at 28.5 µM (top of the series) unless noted
# Outline: (§1)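 Parasite DNA was quantified by SYBR Green I fluorescence (ex 485, em 535 nm) after overnight lysis in saponin/Triton buffer at room temperature. Cultures at 0.3% parasitemia and 2.5% hematocrit were first exposed to compound for 72 h at 37 C; signals were normalised to artemisinin (0.29 uM) and vehicle wells.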
# [14] = qHTS profiling of the MIPE4 collection as inhibitors of Plasmodium falciparum (DD2) proliferation (AID 743345); conditions: P. falciparum Dd2 in erythrocytes, SYBR Green DNA, 72 h; at 28.5 µM (top of the series) unless noted
# Outline: as §1
# [15] = qHTS profiling of the MIPE4 collection as inhibitors of Plasmodium falciparum (DD2) proliferation (Rep 2) (AID 743346); conditions: P. falciparum Dd2 in erythrocytes, SYBR Green DNA, 72 h; at 28.5 µM (top of the series) unless noted
# Outline: as §1
# [16] = qHTS profiling of the MIPE4 collection as inhibitors of Plasmodium falciparum (HB3) proliferation (AID 743347); conditions: P. falciparum HB3 in erythrocytes, SYBR Green DNA, 72 h; at 28.5 µM (top of the series) unless noted
# Outline: as §1
# [17] = Ebola virus entry assay, ratio channel
smiles,measurement,setting,value
c1cnc2cc3c(cc2n1)C1CNCC3C1,efficacy,[1],-29.9% (inactive)
same,outcome,[2],inactive
same,outcome,[3],inactive
same,outcome,[4],inactive
same,outcome,[5],inactive
same,outcome,[6],inactive
same,outcome,[7],inactive
same,outcome,[8],inactive
same,outcome,[9],inactive
Cc1onc(-c2ccccc2Cl)c1C(=O)N[C@@H]1C(=O)N2[C@@H]1SC(C)(C)[C@@H]2C(=O)O,efficacy,[1],13.5% (inactive)
same,outcome,[2],inactive
same,outcome,[3],inactive
same,outcome,[4],inactive
same,outcome,[5],inactive
same,outcome,[6],inactive
same,outcome,[7],inactive
same,outcome,[8],inactive
same,outcome,[9],inactive
CCCCC1=NC2(CCCC2)C(=O)N1Cc1ccc(-c2ccccc2-c2nn[nH]n2)cc1,efficacy,[1],32.1% (inactive)
same,outcome,[2],inactive
same,outcome,[3],inactive
same,outcome,[4],inactive
same,outcome,[5],inactive
same,outcome,[6],inactive
same,outcome,[7],inactive
same,outcome,[8],inactive
same,outcome,[9],inactive
CC1(C)S[C@@H]2[C@H](NC(=O)C(C(=O)O)c3ccccc3)C(=O)N2[C@H]1C(=O)O (some centres not stated),efficacy,[1],26% (inactive)
same,outcome,[2],inactive
same,outcome,[3],inactive
same,outcome,[4],inactive
same,outcome,[5],inactive
same,outcome,[6],inactive
same,outcome,[7],inactive
same,outcome,[8],inactive
same,outcome,[9],inactive
CC(C)[N+](C)(CCOC(=O)C1c2ccccc2Oc2ccccc21)C(C)C,efficacy,[1],-23.3% (inactive)
same,outcome,[2],inactive
same,outcome,[3],inactive
same,outcome,[4],inactive
same,outcome,[5],inactive
same,outcome,[6],inactive
same,outcome,[7],inactive
same,outcome,[8],inactive
same,outcome,[9],inactive
O=C1N=C(O)CN1/N=C/c1ccc(-c2ccc([N+](=O)[O-])cc2)o1,efficacy,[1],24% (inactive)
same,outcome,[2],inactive
same,outcome,[3],inactive
same,outcome,[4],inactive
same,outcome,[5],inactive
same,outcome,[6],inactive
same,outcome,[7],inactive
same,outcome,[8],inactive
same,outcome,[9],inactive
N[C@@H](Cc1ccc(N(CCCl)CCCl)cc1)C(=O)O,max response,[10],7.49% (inactive)
same,Potency,[11],50.1 µM (active)
same,Potency,[12],inactive
same,"parasite growth, % of DMSO control",[13],47.5%
same,"parasite growth remaining, % of DMSO control (lower = more inhibition)",[14],21.4%
same,"parasite growth, % of control (lower = inhibition)",[15],31.9%
same,"growth, % of control",[16],57.1%
same,efficacy,[1],12.7% (inactive)
same,outcome,[2],inactive
same,outcome,[3],inactive
same,outcome,[4],inactive
same,outcome,[5],inactive
same,outcome,[6],inactive
same,outcome,[7],inactive
same,outcome,[8],inactive
same,outcome,[9],inactive
COC(=O)C(c1ccccc1Cl)N1CCc2sccc2C1 (configuration not stated),efficacy,[1],27.9% (inactive)
same,outcome,[2],inactive
same,outcome,[3],inactive
same,outcome,[4],inactive
same,outcome,[5],inactive
same,outcome,[6],inactive
same,outcome,[7],inactive
same,outcome,[8],inactive
same,outcome,[9],inactive
COC(=O)N[C@H](C(=O)N[C@@H](Cc1ccccc1)[C@@H](O)CN(Cc1ccc(-c2ccccn2)cc1)NC(=O)[C@@H](NC(=O)OC)C(C)(C)C)C(C)(C)C,efficacy,[1],21.7% (inactive)
same,outcome,[2],inactive
same,outcome,[3],inactive
same,outcome,[4],inactive
same,outcome,[5],inactive
same,outcome,[6],inactive
same,outcome,[7],inactive
same,outcome,[8],inactive
same,outcome,[9],inactive
O=c1[nH]c2ccccc2n1C1CCN(CCCC(c2ccc(F)cc2)c2ccc(F)cc2)CC1,Potency,[11],50.1 µM (active)
same,efficacy,[1],-303% (inactive)
same,AC50,[2],11.2 µM (active)
same,outcome,[3],inactive
same,AC50,[4],7.95 µM (active)
same,AC50,[5],3.16 µM (active)
same,AC50,[17],3.98 µM (active)
same,AC50,[8],3.98 µM (active)
CC1OC(C)OC(C)O1 (configuration not stated),max response,[10],-0.681% (inactive) and 11.3% (inactive)
same,efficacy,[1],12.6% (inactive)
same,outcome,[2],inactive
same,outcome,[3],inactive
same,outcome,[4],inactive
same,outcome,[5],inactive
same,outcome,[6],inactive
same,outcome,[7],inactive
same,outcome,[8],inactive
same,outcome,[9],inactive
Nc1cc(-c2ccncc2)c[nH]c1=O,efficacy,[1],26.8% (inactive)
same,outcome,[2],inactive
same,outcome,[3],inactive
same,outcome,[4],inactive
same,outcome,[5],inactive
same,outcome,[6],inactive
same,outcome,[7],inactive
same,outcome,[8],inactive
same,outcome,[9],inactive
Nc1nc2c(ncn2COC(CO)CO)c(=O)[nH]1,efficacy,[1],-13.6% (inactive)
same,outcome,[2],inactive
same,outcome,[3],inactive
same,outcome,[4],inactive
same,outcome,[5],inactive
same,outcome,[6],inactive
same,outcome,[7],inactive
same,outcome,[8],inactive
same,outcome,[9],inactive
CN(C)CCC=C1c2ccccc2CCc2ccccc21,Potency,[10],1.26 µM (active)
same,efficacy,[1],121% (inactive)
same,AC50,[2],11.2 µM (active)
same,outcome,[3],inactive
same,outcome,[4],inactive
same,AC50,[5],8.91 µM (active)
same,AC50,[17],7.94 µM (active)
same,AC50,[8],7.94 µM (active)
CCN1CCN(C(=O)N[C@@H](C(=O)N[C@@H]2C(=O)N3C(C(=O)O)=C(CSc4nnnn4C)CS[C@H]23)c2ccc(O)cc2)C(=O)C1=O,efficacy,[1],-23.3% (inactive)
same,outcome,[2],inactive
same,outcome,[3],inactive
same,outcome,[4],inactive
same,outcome,[5],inactive
same,outcome,[6],inactive
same,outcome,[7],inactive
same,outcome,[8],inactive
same,outcome,[9],inactive
O=C1NC(=O)C(c2ccccc2)(c2ccccc2)N1,efficacy,[1],9.61% (inactive)
same,outcome,[2],inactive
same,outcome,[3],inactive
same,outcome,[4],inactive
same,outcome,[5],inactive
same,outcome,[6],inactive
same,outcome,[7],inactive
same,outcome,[8],inactive
same,outcome,[9],inactive
CO[C@]12CC[C@@]3(C[C@@H]1[C@](C)(O)C(C)(C)C)[C@@H]1Cc4ccc(O)c5c4[C@@]3(CCN1CC1CC1)[C@H]2O5,"parasite growth, % of DMSO control",[13],5.19% [at 57.2 µM]
same,"parasite growth remaining, % of DMSO control (lower = more inhibition)",[14],6.03% [at 57.2 µM]
same,"parasite growth, % of control (lower = inhibition)",[15],19.3% [at 57.2 µM]
same,"growth, % of control",[16],7.07% [at 57.2 µM]
same,efficacy,[1],-151% (inactive)
same,outcome,[2],inactive
same,outcome,[3],inactive
same,outcome,[4],inactive
same,AC50,[5],5.62 µM (active)
same,AC50,[17],3.16 µM (active)
same,AC50,[8],3.16 µM (active)
CO/N=C(\C(=O)N[C@@H]1C(=O)N2C(C(=O)O)=C(CSc3nc(=O)c(O)nn3C)CS[C@H]12)c1csc(N)n1,efficacy,[1],11.1% (inactive)
same,outcome,[2],inactive
same,outcome,[3],inactive
same,outcome,[4],inactive
same,outcome,[5],inactive
same,outcome,[6],inactive
same,outcome,[7],inactive
same,outcome,[8],inactive
same,outcome,[9],inactive
Cc1cnc(C(=O)NCCc2ccc(S(=O)(=O)NC(=O)NC3CCCCC3)cc2)cn1,efficacy,[1],-14.5% (inactive)
same,outcome,[2],inactive
same,outcome,[3],inactive
same,outcome,[4],inactive
same,outcome,[5],inactive
same,outcome,[6],inactive
same,outcome,[7],inactive
same,outcome,[8],inactive
same,outcome,[9],inactive
OCCN1CCN(CCCN2c3ccccc3Sc3ccc(C(F)(F)F)cc32)CC1,Potency,[10],11.2 µM (active)
same,efficacy,[1],-98.3% (inactive)
same,outcome,[2],inactive
same,outcome,[3],inactive
same,outcome,[4],inactive
same,AC50,[5],3.55 µM (active)
same,AC50,[17],3.16 µM (active)
same,AC50,[8],3.16 µM (active)
